Screening results as filed in PubChem BioAssay.
FMDV antiviral = antivirals against foot and mouth disease virus; FMDV antiviral cell-based qHTS; Potency, µM (top dose mostly 57.9 µM), inactives show at the highest dose activity change, negative = inhibition, hits mostly inhibitors; 1.2% of 410,000 active; AID 1159524; calls by dose curve; tested in HEK293T cells; note: read-out not given here; potency is the fitted concentration of half-maximal effect; nearly all actives have a fitted effect of over 45% in size
HCMV inh = human cytomegalovirus inhibition; HFF cells, HCMV-luciferase reporter, 72 h; active compounds read low; activity change, negative = inhibition, % at 57.5 µM; 4.5% of 410,000 active; AID 1259415; in the data active = activity change below about -60%; inconclusive = no clear call, values can overlap the other calls; inactive = above about -39%
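Two-dose cell screen: HFF monolayers treated with compounds and infected with luciferase-expressing HCMV at 1 PFU/cell, 72 h at 37C, then lysed for luciferase measurement.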
Vaccinia mCherry = inhibitors of vaccinia virus infection (mCherry reporter signal); Potency, µM (doses to about 36.5 µM), for the others: top-dose activity change, negative = inhibition, actives largely listed as inhibitors; Vaccinia virus mCherry reporter infection, fluorescence; 0.63% of 310,000 active; calls by dose curve; tested in A549 cells; note: potency is the fitted concentration of half-maximal effect; nearly all actives have a fitted effect of over 35% in size
VACV Venus inh = vaccinia inhibition (Venus reporter); Vaccinia virus Venus reporter expression, fluorescence; 0.46% of 330,000 active; Potency, µM (series often up to 36.5 µM), inactives show at the top dose activity change, negative = inhibition, hits mostly inhibitors; calls by dose curve; tested in A549 cells; note: potency is the fitted concentration of half-maximal effect; nearly all actives have a fitted effect of over 30% in size
LASV entry inh = blocks Lassa virus binding to or entry into cells; 1.2% of 300,000 active; Lassa virus pseudotype entry inhibition, cell reporter; Potency, µM (doses to about 37.9 µM), for the others: top-dose activity change, negative = inhibition, hits mostly inhibitors; calls by dose curve; tested in HEK293 cells; note: potency is the fitted concentration of half-maximal effect; nearly all actives have a fitted effect of over 50% in size
Marburg entry inh = inhibitors of Marburg virus binding or cell entry; Marburg virus pseudotyped entry inhibition, cell reporter; Potency, µM (series often up to 37.8 µM), inactives show at the highest dose activity change, negative = inhibition, usual class: inhibitors; AID 540276; 1.8% of 300,000 active; calls by dose curve; tested in HEK293 cells; note: potency is the fitted concentration of half-maximal effect
* hit, by the source's call; i = inactive; ? = inconclusive; nt = no result shown; [ ] = dose if it differs, or a comment. This is a sample that favours compounds with a hit; in the whole collection about 6.5% have one here. % is set by controls: 0 for no effect and ±100 for the full control effect.

SMILES	FMDV antiviral	HCMV inh	Vaccinia mCherry	VACV Venus inh	LASV entry inh	Marburg entry inh
COc1cc2c(cc1OC)n(CC(=O)c1ccc(C)cc1)c(=O)n1nc(CCn3nc(C)cc3C)nc21	-4%	6	i	-10%	2%[46.1 µM]	nt
Cc1ccc(N(CC(O)Cn2c3ccccc3c3ccccc32)S(C)(=O)=O)c(C)c1 (stereo not given)	?	-101*	nt	nt	1%	16µM*
COc1cccc(C2(CC(=O)N3CCCCC3CO)CC(=O)N(C)C2=O)c1 (stereo not given)	-11%	nt	-7%	7%	nt	nt
Cc1cc2[nH]c3ccccc3c2c(C)n1	-27%	-98*	-2%	-29%	-6%	?
O=C(Nc1cccc(Cl)c1)C1C2CCC3C(CCC21)C3(Cl)Cl (stereo not given)	40µM*	-10	-15%	?	?	?
COc1ccc(Cl)cc1-c1ccc2c(c1)COCC(=O)N2C	nt	0	nt	nt	nt	nt
Cc1sc2ncnc(-n3nnc4ccccc43)c2c1C	-8%	?	nt	nt	nt	nt
O=c1[nH]c2ccccc2n1C1CCN(C(c2ccccc2OC(F)(F)F)c2nnnn2Cc2ccccc2)CC1 (stereo not given)	?	-69*	-9%	-26%	nt	nt
O=c1cc(-c2ccccc2Cl)oc2c(NS(=O)(=O)c3cc(Cl)cc(Cl)c3O)ccc(O)c12	?	nt	?	13µM*	-5%	-2%
O=C(Nc1ccc(N2CCN(C(=O)c3ccccc3)CC2)cc1)c1cc([N+](=O)[O-])ccc1N1CCOCC1	-23%	9	i	-19%	6%	0.63µM*
COc1ccc(OCCCCn2c(C3CC(=O)N(c4cccc(Cl)c4)C3)nc3ccccc32)cc1 (stereo not given)	?	-7	-17%	-23%	?	-28%[46.1 µM]
COc1cc(S(=O)(=O)N2CCOCC2)ccc1NC(=O)COC(=O)c1cc(OC)c(OC)c(OC)c1	2%	6	i	-10%	-13%	-25%
COc1cccc(CNC(=O)c2c(OC)cc(=O)n3c2CCN(C(=O)c2ccc(Cl)cc2)CC3)c1	0%	nt	i	0%	nt	nt
CC(=O)c1ccc(NC(=O)CCc2c(C)nc3cc(-c4ccc(Cl)cc4)nn3c2C)cc1	?	-35	-16%	-4%	7%[46.1 µM]	-3%[46.1 µM]
CCOC(=O)C1CCN(C(=O)c2nn(-c3ccc(C)cc3)c(=O)c3c2c2ccccc2n3C)CC1	-30%	1	0%	5%	34%[46.1 µM]	-1%[46.1 µM]
CCOc1ccc(NCc2cccn2-c2nnc(N3CCC(C(=O)NCc4ccc(C)cc4)CC3)s2)cc1	?	-76*	?	?	nt	?
COc1cc([C@H]2C[C@H](C(F)(F)F)n3ncc(C(=O)O)c3N2)cc(OC)c1OC	nt	nt	nt	nt	nt	-7%
N#Cc1ccccc1Cn1cc(C(=O)c2cccs2)c2ccccc21	-26%	-81*	i	-20%	-5%	2%[46.1 µM]
CCN(CC)C(=O)CSc1n[nH]c(=O)n1CCc1ccccc1	13%	39	i	-3%	3%	3%[46.1 µM]
O=C(O)Cn1c(O)c(C2=c3ccccc3=NC2=O)sc1=O	-7%	36	nt	nt	nt	nt
COc1ccc(C(=O)/C=C2/C(=O)Nc3ccccc32)cc1	3.2µM*	-13	nt	nt	nt	nt
O=C1/C(=C/c2ccccc2Cl)N2CCC1CC2	-6%	-67*	-13%	4%	nt	nt
C=CC(=O)NCCCc1cc(C(C)(C)C)c(O)c(C(C)(C)C)c1	0%	-96*	?	?	?	-25%[46.1 µM]
CC(=O)NC(c1ccco1)c1cc(Cl)c2cccnc2c1O (stereo not given)	-11%	-89*	nt	nt	nt	nt
CN(C)CCNc1nc2sc3c(c2c(=O)n1Cc1ccccc1)CCCCC3	-7%	-20	-9%	-9%	8%	10µM*
SMILES	FMDV antiviral	HCMV inh	Vaccinia mCherry	VACV Venus inh	LASV entry inh	Marburg entry inh
O=C(C[C@H]1C[C@H](C(=O)N2CCCCC2)[C@@]2(CCc3ccccc3)c3[nH]c4cc(-c5ccco5)ccc4c3CCN2C1=O)NCCN1CCOCC1	0%	-101*	?	10µM*	nt	nt
COc1cccc(CNc2nc3cc(-c4ccc(F)cc4)sc3c(=O)n2C)c1OC	-20%	-71*	7%	-12%	nt	nt
CC(C)CC(NC(=O)OCc1ccccc1)C(=O)NCC(=O)NCC(=O)OCc1ccccc1 (stereo not given)	nt	-32	nt	nt	nt	nt
Clc1cc2c(cc1/C=N/Nc1nc(N3CCOCC3)nc(N3CCOCC3)n1)OCO2	-23%	3	0%	-9%	1%[46.1 µM]	-18%[46.1 µM]
CSCCC(c1nnnn1C1CCCC1)N1CCC(n2c(=O)[nH]c3ccccc32)CC1 (stereo not given)	-23%	?	16%	4%	nt	nt
CC(=O)c1[nH]c(C)c(C(=O)NCc2ccc(Cl)cc2)c1C	?	-94*	-29%	-29%	21%[46.1 µM]	nt
CC(=O)Nc1ccc(Nc2ccc(S(=O)(=O)C(F)(F)F)cc2[N+](=O)[O-])cc1	0%	-97*	-23%	-16%	-17%	-36%
Cc1cc(C)nc(Sc2nc(Nc3ccccc3)nc(Sc3nc(C)cc(C)n3)n2)n1	-11%	-72*	?	?	-6%	?
Cc1ccc(Cc2c(C)nc3nc(SCC(=O)NCCCN4CCCCCC4)nn3c2C)cc1	-9%	?	-15%	-18%	7%[46.1 µM]	?
CC(CNC(=O)c1ccc(Cn2c(=O)c3cccn3c3cccnc32)cc1)c1ccccc1 (stereo not given)	-26%	?	-12%	-16%	-16%[46.1 µM]	nt
CC=C1C2C=C(C)CC1(N)c1ccc(=O)[nH]c1C2 (stereo not given)	-7%	nt	-18%	-9%	nt	nt
Cc1ccc(O)cc1Nc1ccnc2cc(-c3ccccn3)ccc12	nt	nt	nt	nt	25µM*	nt
COc1ccc(-c2sc3ccc(N4CCOCC4)cc3c2C#CCO)cc1	16µM*	-87*	-16%	?	nt	nt
FC(F)(F)c1cc(CO[C@H]2CCCN[C@H]2c2ccccc2)cc(C(F)(F)F)c1	0%	nt	nt	nt	nt	14µM*
C/C(N)=C(/C#N)C(=O)COC(=O)Cc1coc2ccc3ccccc3c12	5%	-68*	-4%	-2%	-7%	?
Cc1nn2c(=O)cc(COC(=O)c3ccc(NC(=O)COc4ccc(C)c(C)c4)cc3)nc2s1	11µM*	-28	-14%	-23%	10%[46.1 µM]	nt
CCOC(=O)[C@@H]1CSCCS(=O)(=O)N1C(=O)[C@H](Cc1ccccc1)NC(=O)OC(C)(C)C	nt	-5	nt	nt	nt	nt
COc1ccc(CNc2nc(-c3ccccc3)nn2S(=O)(=O)c2ccccc2)cc1	16%	74	-13%	-4%	-7%[46.1 µM]	4%[46.1 µM]
Cc1cccc2c1-c1sc(C(=O)NCCCN3CCN(c4cccc(Cl)c4)CC3)cc1CO2	-32%	-75*	-11%	-16%	?	?
CCOc1ccccc1C(=O)N/N=C/c1coc2ccc(Cl)cc2c1=O	-3%	-74*	i	-16%	?	?
Cc1sc(N)nc1-c1ccc2c(c1)OCCO2	50%	31	nt	nt	nt	nt
CCN1/C(=C\c2ccc3cc(C)ccc3[n+]2CC)Sc2cc(C)c(C)cc21	?	-97*	nt	nt	nt	?
Cc1ccc(OCC(=O)Nc2cccc(C(=O)OCc3cc(=O)n4c(C)csc4n3)c2)cc1	-19%	-2	-13%	-13%	?	nt
COc1ccc([C@@H]2CC=C(C(=O)O)CN2S(=O)(=O)c2ccc(C)cc2)cc1OC	-1%	-64*	-3%	-16%	nt	nt
O=C(CSCc1ccccc1Cl)N1CCN(c2ccc(F)cc2)CC1	-5%	?	-12%	-5%	10%[46.1 µM]	nt
